Rows were chosen to be rich in hits. Some 2.8% of all compounds tested hit in one or more screens of this group.
Fam108B inh: counter-screen for RBBP9 inhibitors: inhibitors of mouse Fam108B. recombinant Fam108B, FP-Rh probe fluorescence polarization. inhibition, % at 9.51 µM. hit rate 0.33% among 300,000. AID 1947;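 active = inhibition above the screen mean inhibition plus 3 SD, computed separately per campaign, cut at about 18% in these data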;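 note: inhibitors lower polarization as less probe binds the enzyme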
PME-1 primary: blocks human protein phosphatase methylesterase 1; Q9Y570; AID 2130; recombinant PME-1, FP-Rh probe fluorescence polarization; inhibition, % at 5.9 µM; hit rate 0.53% among 320,000;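 active = inhibition above the campaign mean of all compounds plus 3 SD, cut at about 26% in these data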;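 note: competitive labeling of PME-1 active site by serine hydrolase directed probe; 0% = PME-1 with DMSO and 100% = wells lacking PME-1 enzyme; inhibitors block probe labeling so polarization falls and inhibition rises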
PAFAH1B3 FP inh: blocks human PAF acetylhydrolase 1B catalytic subunit 3 | inhibition, % at 3.39 µM | hit rate 0.28% among 340,000 | Q15102 | recombinant PAFAH1B3, FP-rhodamine probe, fluorescence polarization;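 active = inhibition above the screen-wide average of all tested compounds plus 3 SD, cut at about 25% in these data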;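 note: 0% = enzyme with DMSO only and 100% = wells lacking PAFAH1B3 protein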
Target sequence (Q15102 whole entry, looked up): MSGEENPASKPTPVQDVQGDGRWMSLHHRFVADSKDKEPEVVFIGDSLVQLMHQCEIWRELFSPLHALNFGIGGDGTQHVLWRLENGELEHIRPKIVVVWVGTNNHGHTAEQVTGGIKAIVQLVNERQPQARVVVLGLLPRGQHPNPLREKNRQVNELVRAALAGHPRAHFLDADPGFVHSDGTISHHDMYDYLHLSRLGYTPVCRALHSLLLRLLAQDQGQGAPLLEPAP
pPAFAH inh: pPAFAH (human) enzyme inhibition. Q13093. recombinant pPAFAH, FP-rhodamine probe fluorescence polarization. hit rate 1.5% among 330,000. AID 463082. inhibition, % at 3.39 µM;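 active = inhibition above the mean inhibition across the screen plus 3 SD, cut at about 25% in these data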;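 note: inhibitors block binding of the rhodamine activity-based probe so polarization drops; 0% = enzyme with DMSO and 100% = wells lacking pPAFAH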
PAFAH2 FP inh: inhibitors of human PAFAH2; inhibition, % at 3.39 µM; Q99487; recombinant PAFAH2, FP-rhodamine activity probe, fluorescence polarization; hit rate 0.99% among 340,000;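 active = inhibition above the mean over all tested compounds plus 3 SD, cut at about 30% in these data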;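 note: inhibitors block probe labeling of enzyme so polarization drops; 0% = enzyme with DMSO and 100% = wells lacking PAFAH2 protein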
PAFAH1B2 inh: inhibitors of human PAFAH1B2; inhibition, % at 3.39 µM; recombinant PAFAH1B2, FP-rhodamine activity probe, fluorescence polarization; P68402; hit rate 1.2% among 340,000;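 active = inhibition above the mean of all tested compounds plus 3 SD, cut at about 24% in these data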;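 note: 0% = enzyme with DMSO and 100% = wells lacking PAFAH1B2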
Target sequence (P68402 whole entry, looked up): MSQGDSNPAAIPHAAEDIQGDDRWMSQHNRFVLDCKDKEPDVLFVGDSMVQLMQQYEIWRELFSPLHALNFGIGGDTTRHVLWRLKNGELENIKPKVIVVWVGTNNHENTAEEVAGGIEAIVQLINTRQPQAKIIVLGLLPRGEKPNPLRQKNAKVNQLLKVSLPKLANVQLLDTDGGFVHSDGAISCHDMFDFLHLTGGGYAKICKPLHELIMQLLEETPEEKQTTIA
PAFAH2 FP conf: PAFAH2 (human) inhibition, confirmed; shares compounds with PAFAH2 FP inh; recombinant PAFAH2, FP-rhodamine activity probe, fluorescence polarization; inhibition, % at 3.39 µM; hit rate 65% among 2,300;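 active = mean inhibition over three repeats above a set limit taken from the earlier primary screen, cut at about 30% in these data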;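 note: inhibitor blocks binding of rhodamine activity probe so polarization falls; 0% = enzyme with DMSO and 100% = wells lacking PAFAH2 protein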
* = called active by the depositor; / = no result shown.

SMILES	Fam108B inh	PME-1 primary	PAFAH1B3 FP inh	pPAFAH inh	PAFAH2 FP inh	PAFAH1B2 inh	PAFAH2 FP conf
Cc1cc(C(=O)OCC(=O)Nc2ccccc2)c(C)o1	-0.9	2.4	4.9	3.7	77.6*	-0.5	74.2*
COC(=O)Nc1sc2c(c1C(N)=O)CCC(C)C2 (centres undefined)	-7.2	3.0	1.2	-6.2	-6.3	0.6	/
Cc1ccc(-c2[nH]ncc2/C=N/n2c(COc3ccccc3)nc3ccccc3c2=O)cc1	-12.0	-31.8	-3.0	-7.2	-2.6	-7.9	/
CN(C(=O)COC(=O)c1ccc2c(c1)OCO2)C1CCCCC1	/	/	9.3	5.3	66.7*	9.0	67.1*
O=C(Nc1ccc(O)cc1C(=O)O)c1cccc(Br)c1	-1.1	7.6	9.1	-0.5	37.6*	5.1	20.9
Nc1[nH]n2c(=O)c3c(nc2c1N=Nc1ccc(Cl)cc1)CCCC3	17.3	0.2	5.7	9.7	39.6*	10.1	24.6
CC(C)CNC(=O)c1cnn2c(C(F)(F)F)cc(C(F)(F)F)nc12	0.8	5.3	/	-0.9	/	/	/
S=c1[nH]nc(-c2ccco2)n1/N=C/C=C/c1ccco1	3.9	1.9	17.6	18.4	46.2*	4.2	-0.4
O=C(COC(=O)/C=C/c1ccco1)Nc1ccc(F)cc1Cl	-3.5	-6.7	2.5	0.8	62.6*	6.0	45.6*
O=C(COC(=O)C1CC2C=CC1C2)Nc1ccccc1[N+](=O)[O-] (centres undefined)	/	/	10.8	12.9	76.8*	1.0	57.7*
CC(=O)Nc1ccc(NC(=O)C(C)O/N=C/c2cccc([N+](=O)[O-])c2)cc1 (centres undefined)	-1.6	3.5	3.8	5.9	30.3*	1.8	-2.7
O=C(c1ccc(-c2cccc(C(F)(F)F)c2)o1)N1CCCC(C(F)(F)F)C1 (centres undefined)	0.8	0.8	-3.7	8.1	33.5*	0.7	5.2
CSCCC(NC(=O)c1ccc([N+](=O)[O-])cc1Cl)C(=O)OCC(=O)NC1CCCC(C)C1C (centres undefined)	-3.5	1.9	-1.4	5.3	33.5*	8.3	21.3
COc1ccc(-c2nn(-c3ccccc3)cc2/C=C/C(=O)N2CCN(c3ccccn3)CC2)cc1	-23.7	-25.2	-8.8	-0.7	-27.0	-8.9	/
COc1ccc(C2NN=C(c3ccc(C)cc3)S2)cc1 (centres undefined)	-0.7	-5.2	-4.5	4.7	-2.5	0.2	/
C=C(C)COc1ccc2c(C)c(C)c(=O)oc2c1OCC(=C)C	-1.8	-3.2	3.9	8.9	37.9*	3.1	40.1*
O=C(COC(=O)/C=C/c1ccccc1)NC1CC1	/	0.0	8.0	1.0	53.6*	-1.1	33.4*
CCC(CC)C(=O)OCC(=O)NC12CC3CC(CC(C3)C1)C2	-4.3	3.8	8.9	3.6	64.5*	9.8	42.7*
COc1ccc(NC(=O)COC(=O)CC2CCCCC2)cc1	/	-2.7	0.5	6.8	47.8*	-1.6	42.4*
COc1ccc(C(=O)OCC(=O)NCCc2ccc(F)cc2)cc1S(=O)(=O)N1CCOCC1	/	/	13.1	6.5	66.0*	7.8	47.1*
Cc1cc(C)cc(NC(=O)CSc2nc3c(c(=O)[nH]2)CN(Cc2ccc(F)cc2)CC3)c1	-7.6	-3.8	4.3	5.8	30.7*	8.6	17.0
CCOc1ncccc1C(=O)OCC(=O)Nc1ccc(Cl)cn1	/	/	5.7	24.0	46.2*	2.9	28.9
COc1ccc(/C=C/C(=O)OCC(=O)NCCCc2ccccc2)cc1OC	/	/	3.7	11.1	52.0*	0.6	40.0*
CN1C(=O)[C@@H]2[C@H](C1=O)[C@@H]1C(=O)Nc3ccccc3C(=O)N1[C@@H]2c1cccc(Br)c1	-4.4	-1.5	14.5	1.3	-0.3	6.2	/
COC(=O)c1ccc(C(=O)OC)c(NC(=O)COc2ccccc2OC)c1	-1.0	-1.1	10.9	8.4	2.0	-0.4	/
SMILES	Fam108B inh	PME-1 primary	PAFAH1B3 FP inh	pPAFAH inh	PAFAH2 FP inh	PAFAH1B2 inh	PAFAH2 FP conf
CC1CCc2sc(C(=O)OCC(=O)NCc3ccc(F)cc3)cc2C1 (centres undefined)	-3.0	-3.0	9.1	-1.1	46.0*	0.3	40.1*
CC1=C(C(=O)OCc2ccccc2)C(c2cccc([N+](=O)[O-])c2)NC(=O)N1C (centres undefined)	0.7	4.6	8.8	-3.1	-2.5	-0.7	/
C=CCn1c(SCC(=O)N(C)C2CCCCC2)nnc1C1CC1	/	/	6.6	0.0	34.3*	5.2	25.4
O=C(COC(=O)CC1CC2CCC1C2)NCc1ccccc1 (centres undefined)	/	/	14.0	22.5	45.7*	12.8	29.2
CN(C)c1ccc(CNS(=O)(=O)c2ccc3c(c2)C(C)(C)C(=O)N3C)cc1	0.3	2.3	7.0	-1.2	5.1	0.7	/
O=C(COC(=O)/C=C/c1cccs1)NC1CC1	2.0	-12.3	4.5	-10.3	40.7*	1.3	39.3*
CC(=O)N/C(=C\c1ccccc1)C(=O)OCc1ccc(F)cc1	/	/	6.2	/	-0.4	-4.5	/
COC(=O)c1[nH]nc(-c2ccccc2)c1-c1ccccc1	0.4	-7.0	6.7	1.9	-1.7	10.0	/
Nc1ccc(C(=O)N2CCN(S(=O)(=O)c3ccc(Cl)s3)CC2)cc1[N+](=O)[O-]	-3.8	-0.9	3.1	2.9	3.1	7.9	/
Cc1ccc(S(=O)(=O)N2CCN(CC(=O)NCC3(N4CCOCC4)CCCCC3)CC2)cc1	/	/	-3.1	/	7.3	15.8	/
COc1cccc(NC(=O)C(C)N2C(=O)c3ccccc3C2=O)c1 (centres undefined)	1.5	-0.8	8.4	7.9	-0.5	2.5	/
CCN(CC)c1ccc2c(c1)oc(=O)c1c(Cl)cc(=O)oc12	10.0	0.5	13.9	8.0	35.5*	20.8	24.4
O=C(COC(=O)c1ccc2c(c1)OCO2)NC1CCCCC1	/	/	6.4	22.0	89.1*	6.4	81.9*
O=c1oc(-c2ccc([N+](=O)[O-])cc2)nc2ccccc12	0.3	2.5	3.2	3.7	74.2*	-4.6	82.0*
CCn1c(COc2ccccc2OC)nnc1SCC(=O)NC1CCCC1	-1.8	-11.3	-4.4	-6.5	-5.2	3.1	/
Cc1sc2nc(SCC(=O)Nc3cccc(S(N)(=O)=O)c3)[nH]c(=O)c2c1C	/	/	6.2	9.7	35.3*	2.8	15.9
CCn1c2ccccc2c2cc(NC(=O)c3cc(C)on3)ccc21	6.5	12.0	6.0	11.2	-0.2	0.1	/
O=C(CNC(=O)c1nc[nH]c1C(=O)NCC(=O)OCc1ccccc1)OCc1ccccc1	-1.6	-2.2	-0.5	9.9	5.1	0.9	/
Cc1oc2c(c1C(=O)NC(Cc1c[nH]c3ccccc13)C(=O)O)CCCC2 (centres undefined)	0.1	-0.7	4.1	8.0	39.2*	3.7	14.5
O=C1c2ccccc2[C@@H]2C[C@@H](O)[C@H](Nc3ccccc3)CCN12	/	/	7.4	-1.2	13.2	3.4	/

High-throughput results as filed in PubChem BioAssay.
